Experimental findings from PubChem BioAssay (NCI) are described below.

About 83,000 compounds went through this panel and 20% of them were active in at least one assay; those are over-represented in the sample as a whole.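 Values shown are percent growth following 48 h exposure of cells in 96-well plates to a single concentration of compound; below 10 was considered active.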 A number with no mark means an inactive call. The source made the active and inactive calls.

This experiment relates to SN12C renal. Nature of the experiment: NCI-60 one-dose screen, 48 h (100 = growth as untreated, 0 = no growth, -100 = all killed). As to conditions: 10 µM unless noted. How it is done: Growth inhibition of the SN12C human tumor cell line is measured as a screen for anti-cancer activity. Cells are grown in 96 well plates and exposed to the test compound for 48 hours. Compounds are tested at a single concentration, which is 10^-5 M for most compounds. The reported endpoint is percent growth (GI% or GIPRCNT), where numbers from 0 - 100% represent growth inhibition, and numbers from -100% - 0 represent cell death. For example, a value of 40 represents 60% growth inhibition. A value of 0 means no net growth occurred over the course of the experiment. A value of -40 indicates 40% of cells at the beginning of the experiment died by the end of the experiment. A value of -100 means all cells are dead at the end of the experiment.
NCI-60 Human Tumor Cell Lines Screen was performed using the standard one-dose NCI protocol, which is described in more detail at https://dtp.cancer.gov/discovery_development/nci-60/default.htm.
Compounds with GIPRCNT values below 10 were considered active. Activity score was based on GIPRCNT using the following formula: […]
Score is 0 for GIPRCNT values of 100 or above, 50 for GIPRCNT values of 0, and 100 for GIPRCNT values of -100.
For `Nc1c(C(=O)Nc2ccccn2)sc2nc3c(cc12)CCCCC3`, the growth is 39.4%. The same measure for `CC(C)(C)c1nn(-c2ccccc2)c2c1COCN2Cc1ccc(Cl)cc1`: 96.7%.

For `CC(=O)OCC1OC(OC2C(COC(C)=O)OC(OCCC[S-])C(OC(C)=O)C2OC(C)=O)C(OC(C)=O)C(OC(C)=O)C1OC(C)=O.[Au+].c1ccc(CN2[CH-]N(Cc3ccccc3)C(c3ccccc3)=C2c2ccccc2)cc1` (stereo not given), the growth is 9.26% (active).

As to `COC(=O)c1ccc(NC(=O)CSc2nc(-c3ccc(F)cc3)nc3ccccc23)cc1`, the growth is 79.3%. In the case of `COc1ccc(C(=O)c2cc(OC)c(OC)c(OC)c2)cc1OC(=O)CCl` it was 32%; in that of `COC(=O)c1cc2c3c(cc(O)c2[nH]1)N(C(=O)C1Cc2cc(OC)c(OC)c(OC)c2N1)CC3CCl` (stereo not given), -88.9% (active); in that of `C=C(C)[C@@H]1CC[C@]2(C(=O)n3ccnc3)CC[C@]3(C)[C@H](CC[C@@H]4[C@@]5(C)CCCNC(C)(C)[C@@H]5CC[C@]43C)[C@@H]12`, 29.6%. Turning to `CCSc1nc(Cl)c(C#N)c(-c2ccc(F)cc2)n1`, the growth is 95.4%. The same measure for `Nc1n[nH]c2cccc(C#Cc3cccc(NC(=O)c4cc(N5CCOCC5)cc(C(F)(F)F)c4)c3)c12`: 57.6%; for `COc1cc(/C=C/C(=O)/C=C/c2cc3ccc(Cl)cc3[nH]c2=O)ccc1O`: 63.9%; for `O=C(Nc1ccc2ncnc(Nc3ccc(F)c(Cl)c3)c2c1)c1ccccc1`: 71.2%. The same measure for `C/C(=C\c1cnc(C)s1)[C@@H]1C[C@@H]2O[C@@H]2CCC[C@H](C)[C@H](O)[C@@H](C)C(=O)C(C)(C)[C@@H](O)CC(=O)O1`: 54%; for `CN1CC=C(c2cc(NC(=O)Nc3ccc(Oc4ccnc(NC(=O)C5CC5)c4)c(F)c3)cc(C(F)(F)F)c2)CC1`: 2.74% (active). The same measure for `O=C1c2ccccc2C(=O)c2c1oc1c2c(=O)[nH]c2ccc(Cl)cc21`: -26.3% (active); for `[2H]c1nc(Nc2ncc3cc(C(=O)N(C)C)n(C4CCCC4)c3n2)c([2H])c([2H])c1N1C([2H])([2H])C([2H])([2H])NC([2H])([2H])C1([2H])[2H]`: 67.9%. Turning to `NCCN1CCNCC1`, the growth is 92%. In the case of `CCOC(=O)c1c(-c2ccc(O)cc2)c(C#N)c2c(C#N)c(N)nn2c1N` it was 81.7%; in that of `N#Cc1ccc(N2Cc3cc(Cl)ccc3OC3=C2C(=O)N(Cc2ccc(F)cc2)C3=O)cc1`, -24.9% (active); in that of `N#Cc1c(-c2ccc(F)cc2)nc(N=Nc2c(O)[nH]c3ccc(Cl)cc23)nc1N1CCOCC1`, -9.86% (active). Regarding `COCCc1n(Cc2ccc3ccccc3c2)c2ccccc2[n+]1Cc1ccc2ccccc2c1`, the growth is -68% (active).

In the case of `O=c1[nH]nc(-c2ccccc2)c2sc(NC(=S)Nc3ccc(Cl)cc3)nc12`, the growth was 103%. The same measure for `O=c1c2ccccc2oc2ccc(OCCCCCCN3CCCCCC3)cc12`: 55%; for `CC(C)(C)c1ccc2oc(=O)n(SC(Cl)(Cl)Cl)c2c1`: 102%. The same measure for `O=C(O)c1cc(N=Nc2ccc(-c3ccc(N=Nc4c(S(=O)(=O)O)cc5ccc(Nc6ccccc6)cc5c4O)cc3)cc2)ccc1O`: 98.7%; for `CCCCn1c(=O)c(/C=C/C(=O)/C=C/c2cc3ccccc3n(CCCC)c2=O)cc2ccccc21`: -28.1% (active); for `O=C1C(=O)c2c(nc3ccc(C(F)(F)F)cn23)-c2ccccc21`: -84.4% (active).

Consider `NCCCn1c2c(c3cc(-c4ccn[nH]4)ccc3c1=O)C(=O)c1ccccc1-2`, for which the growth was 49.1%.

On to `C(=C\c1cn(-c2ccccc2)nc1-c1ccccc1)/c1nnc(-c2c[nH]c3ccccc23)o1`, for which the growth was 27.9%.

For `Cc1cc(O)cc(O)c1N=NC1=NCCS1`, the growth is 109%. The same measure for `COc1ccc(-n2cc(COc3ccc4c5ccnc(C)c5n(CC(C)C)c4c3)nn2)cc1`: 77%; for `FC(F)(F)c1ccc2c(Nc3cccc(C4CC(c5ccccc5)=NN4c4ccc(Cl)cc4)c3)ccnc2c1` (stereo not given): 37.7%. The same measure for `CCCn1c(N)c(C(N)=O)sc1=S`: 93.8%; for `Cc1nccc2c3ccc(OCc4cn(-c5ccccc5)nn4)cc3n(CCCc3ccccc3)c12`: 75.6%.

On to `COc1ccc(C2CC(c3ccc(OC)cc3O)=NN2c2ccc(S(N)(=O)=O)cc2)cc1` (stereo not given), for which the growth was 54.2%. In the case of `Cc1c(Cl)cccc1NC(=O)c1sc2nc3c(cc2c1N)CN(Cc1ccccc1)CC3` it was 59.2%; in that of `NC[C@@H]1CCN(c2cc3c(cc2F)c(=O)n(N)c(=O)n3Cc2ccc(-c3ccccc3)cc2)C1`, 87.3%; in that of `CCCCOc1nc2ccc(C)cc2cc1/C=C/C(=O)/C=C/c1ccc2c(c1)OCO2`, 89.2%. In the case of `COc1ccc(/C=C(/C(=O)N2CCCC2)c2cc(OC)c(OC)c(OC)c2)cc1` it was 48.1%; in that of `COCCOCCOCc1n(Cc2ccc3ccccc3c2)c2ccccc2[n+]1Cc1ccc2ccccc2c1`, 11.7%; in that of `COC(=O)c1oc2c(C(=O)/C=C/c3ccc(OC)cc3)c(OCCCN3CCCCC3)ccc2c1C`, 22.5%.
